IL1B NFkB inh – blocks IL-1B driven NFkB nuclear translocation in HUVEC cells; HUVEC IL-1B NFkB p65 nuclear translocation imaging; inhibition, % at 2 µM; 94,000 tested, 0.43% active; AID 796;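 active = inhibition above about 30% together with a positive call from visual inspection of the well image, limit read from the data; inconclusive = inhibition above a set limit but visual check negative; inactive = inhibition not above a set limit, visual check negative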;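 also: nuclear over cytoplasmic p65 intensity ratio measured by imaging; 0% = IL-1B stimulated DMSO wells and 100% = unstimulated DMSO wells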
IL1B NFkB pot – enhances IL-1B driven NFkB nuclear translocation; HUVEC IL-1B NFkB p65 nuclear translocation imaging; activation, % at 2 µM; 94,000 tested, 0.3% active; AID 819;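 active = activation above 40%, about the mean plus 3 SD, also judged a hit on visual image review; inconclusive = activation above 40% but not a hit on visual review; inactive = activation not above 40% and no visual hit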;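 also: percent activation is computed from the nuclear over cytoplasmic p65 intensity ratio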
sEH inh – blocks human soluble epoxide hydrolase activity; recombinant human sEH enzymatic activity assay; inhibition, % at 2 µM; 91,000 tested, 0.34% active; P34913; in the data active = inhibition above about 80%
Target sequence (P34913 whole entry, looked up): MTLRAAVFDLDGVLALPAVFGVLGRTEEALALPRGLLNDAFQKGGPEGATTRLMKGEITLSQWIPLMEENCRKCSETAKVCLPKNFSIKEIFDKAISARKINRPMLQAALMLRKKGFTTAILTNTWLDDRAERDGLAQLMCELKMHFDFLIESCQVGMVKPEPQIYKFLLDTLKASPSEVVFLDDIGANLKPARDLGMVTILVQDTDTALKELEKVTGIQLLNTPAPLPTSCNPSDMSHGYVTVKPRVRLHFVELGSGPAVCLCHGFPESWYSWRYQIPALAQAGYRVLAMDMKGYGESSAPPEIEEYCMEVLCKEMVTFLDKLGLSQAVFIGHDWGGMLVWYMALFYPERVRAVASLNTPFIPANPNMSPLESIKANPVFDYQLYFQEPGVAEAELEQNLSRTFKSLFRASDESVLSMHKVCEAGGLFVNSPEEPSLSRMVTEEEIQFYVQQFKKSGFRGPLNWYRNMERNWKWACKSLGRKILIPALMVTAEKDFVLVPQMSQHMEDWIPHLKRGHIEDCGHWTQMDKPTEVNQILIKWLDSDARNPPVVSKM
Cav32 inh – blocks human Cav3.2 T-type calcium channel; O95180; Cav3.2-expressing cells, Fluo-4 calcium fluorescence FDSS; hits give low values; B-score at 10 µM; 100,000 tested, 4% active; AID 449739;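 active = single-dose well whose peak fluorescence ratio is a statistical outlier from its plate by either plate-standardised score or position-corrected B-score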
sEH activator – activators of human soluble epoxide hydrolase; P34913; purified human sEH enzymatic activity, activator screen; activation, % at 2 µM; 91,000 tested, 0.04% active; in the data active = activation above about 37%
IL1B cytotox – toxic to HUVEC cells under IL-1B stimulation; HUVEC cell count loss, Hoechst imaging, IL-1B stimulated; cell count reduction, % at 2 µM; 94,000 tested, 0.41% active;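 active = cell count reduction more than 3 SD above the screen-wide mean, cut at about 70% in these data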;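 also: normalized per plate to untreated control cells as the no-loss baseline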
* = called active by the depositor; ? = inconclusive; . = no result shown. Only some compounds are listed: those with a hit (about 4.6% of all), similar ones and a draw of the others.

SMILES	IL1B NFkB inh	IL1B NFkB pot	sEH inh	Cav32 inh	sEH activator	IL1B cytotox
O=C(COc1cccc2ccccc12)N/N=C/c1ccc(Sc2nc3ccccc3s2)o1	-6	6	-3	-2.9	2	0
CCOC(=O)c1c(C=O)c(C)n(Cc2ccc(C)cc2)c1C	-13	13	1	-6.1*	-2	16
N#Cc1nc(COc2ccc(Br)cc2)oc1N1CCN(Cc2ccccc2)CC1	4	-5	-3	-7.8*	5	-4
COc1ccc(-c2csc(NC(=O)CC(C)C)n2)cc1	.	.	-6	-1.5	6	.
CN(C)c1ccc(NC(=O)CSc2nc3ccccc3c(=O)n2C2CCCCC2)cc1	6	-6	8	-1.6	-8	-16
COc1ccc(S(=O)(=O)Nc2ccccc2C(=O)NCc2ccco2)cc1Br	4	-4	-8	-3.8*	6	-18
N#CC1=C(SCC(=O)NC2CCCCC2)NC(=O)CC1c1ccco1 (centres undefined)	-11	11	35	.	-36	-12
O=C(O)Cn1c(SCCOc2ccccc2F)nc2ccccc21	-5	5	11	-5.3*	-11	-17
COc1ccccc1-n1cnnc1SCC(=O)N1CC(=O)Nc2ccccc21	-13	13	-15	-0.09	13	4
CCOC(=O)c1sc(NC(=O)C(CC)Sc2nc3ccccc3[nH]2)nc1C (centres undefined)	.	.	5	0.14	-3	.
Cc1cccc(NC(=O)c2ccc(C3SCC(=O)N3CCc3ccccc3)cc2)c1C (centres undefined)	-27	27	-2	-4.5*	1	-7
O=C(COc1ccccc1Cl)NCc1ccco1	99*	-99	0	0.23	3	80*
CC1(OC(=O)c2cccs2)C(=O)C=C2C=C(C3CC3)OC=C2C1=O (centres undefined)	.	.	.	-2.8*	.	.
C#CCn1c(S(=O)(=O)Cc2ccc(OC)cc2)nc(-c2ccccc2)c1-c1ccccc1	10	-9	-10	-5.1*	11	-14
COc1cc(NC(=O)c2cc3c(C)nc4ccccc4c3o2)cc(OC)c1OC	6	-6	-9	-2.4	6	4
COC(=O)Cn1c(=O)sc2ccccc21	1	-1	.	-0.13	.	-20
CCCCCCn1c(N2CCN(c3ccccc3)CC2)nc2c1c(=O)[nH]c(=O)n2C	.	.	.	-5.7*	.	.
COc1ccc(-c2oc(NC(=O)c3ccc(C)cc3)c(C#N)c2-c2ccc(OC)cc2)cc1	-11	11	-4	-3.6*	4	-79
C/C(N)=C(/C#N)C(=O)COC(=O)COc1ccc(Cl)cc1C	-19	19	-4	0.53	5	-7
O=C(CSCc1ccccc1Cl)N1CCN(c2ccccn2)CC1	-2	2	0	-0.52	1	-4
Cc1ccc(CCNC(=O)c2nnn(-c3cc(C)cc(C)c3)c2N)cc1	-6	6	2	-0.65	-1	-31
CCOC(=O)N1CCN(c2c(NCCCN(CC)CC)c(=O)c2=O)CC1	-4	3	-21	0.87	20	-1
Cc1ccc(Oc2ccc(Oc3ccc(C)cc3)nn2)cc1	11	-11	.	-0.86	.	-23
CC(=O)Nc1c(C(=O)N2CCN(c3ncccn3)CC2)cnn1-c1ccccc1Cl	-40	40*	-9	.	8	-48
CC(=O)C1=C(O)C(=O)N(c2nccs2)C1c1ccc(Br)cc1 (centres undefined)	-7	7	3	-3.6	-6	-11
SMILES	IL1B NFkB inh	IL1B NFkB pot	sEH inh	Cav32 inh	sEH activator	IL1B cytotox
CCOC(=O)c1cc(-c2ccccc2)sc1NC(=S)Nc1cccc(C)n1	-4	4	13	0.12	-10	-30
N#Cc1nc(Cc2ccccc2)oc1N1CCC(Cc2ccccc2)CC1	-3	3	-9	-5.2*	11	-10
N#CCSc1nnc(COc2cccc3ccccc23)n1-c1ccccc1	0	0	8	-4.6*	-8	-9
CCCOc1ccccc1N/C(=N/c1nc(C)cc(C)n1)NC(=O)COc1ccc(OC)cc1	-18	18	16	-5*	-17	7
CCCC(=O)OC1CC(C)N(C(=O)c2ccccc2)c2ccc(C)cc21 (centres undefined)	-5	5	14	-4.4*	-12	-1
CN(C)c1cccc(C(=O)Nc2ccc3nc4n(c(=O)c3c2)CCCCC4)c1	-22	22	-6	-0.85	4	-4
COc1ccc(S(=O)(=O)N(Cc2ccccc2)Cc2nc(-c3ccccc3)no2)cc1	-20	20	4	-5.5*	-1	-22
COc1cccc(OCCNc2cc(N3CCCCC3)ccc2[N+](=O)[O-])c1	4	-4	-10	-4.1*	11	19
CCOC(=O)C1(N(CC)CC)Sc2cc(C)ccc2NC1=O (centres undefined)	-8	8	13	.	-13	11
Cc1cc(C)c(OCC(=O)Nc2nnn(C)n2)c(Br)c1	-8	8	12	-0.0034	-10	-2
COC(=O)C1=C(C)N=c2s/c(=C/c3cccs3)c(=O)n2C1c1ccc(F)cc1 (centres undefined)	3	-3	-8	-1.8	11	-27
CCOC(=O)C1=C(C)Nc2nnnn2C1c1ccccc1Cl (centres undefined)	-46	46*	0	0.018	4	-31
COc1ccccc1C(=O)Nc1ccc2c(c1)nc(CN1CCN(C(C)=O)CC1)n2C	-8	8	-3	0.79	3	21
O=S(=O)(c1ccccc1)c1cnn(-c2ccccc2)c1-c1ccc(F)cc1	5	-5	12	-5.8*	-9	31
O=C(NCc1cccnc1)C1CCCN(S(=O)(=O)c2ccc(Cl)cc2)C1 (centres undefined)	-10	10	12	0.19	-12	4
CC(=O)NC1CC2CCCC(C1)N2C(=O)Nc1ccc(Cl)c(C(F)(F)F)c1 (centres undefined)	-30	29	87*	-0.25	-88	-8
CCOc1ccc(C2Sc3ccccc3NC3=C2C(=O)OC3)cc1 (centres undefined)	-7	7	4	-4.1*	-6	-11
N=c1n(Cc2ccccc2)c2ccccc2n1CC(O)COc1ccccc1 (centres undefined)	-3	3	.	-4.9*	.	-27
Cc1ccc2cc(C(c3nnnn3Cc3ccccc3)N3CCN(c4ccccc4)CC3)c(=O)[nH]c2c1 (centres undefined)	-30	30	-5	.	4	-2
CCC(C)(C)NC(=O)C(c1ccc(F)cc1)N(Cc1ccco1)C(=O)CCC(=O)Nc1ccccn1 (centres undefined)	.	.	.	-8.8*	.	.
CC(C)C(=O)NC(=S)Nc1ccc(S(=O)(=O)NC(C)(C)C)cc1	2	-2	7	-1.1	-5	14
Cc1ccc(OCC(=O)N2N=C(C(F)(F)F)CC2(O)C(C)(C)C)cc1C (centres undefined)	-14	14	10	-7.3*	-13	-11
COC(=O)CC1Sc2ccccc2NC1=O (centres undefined)	.	.	.	-0.17	.	.
CC(C)CC(c1nnnn1C(C)C)N1CCN(c2cccc(Cl)c2)CC1 (centres undefined)	-4	4	4	-3.5*	-3	-12

Compound activity from PubChem.
